According to PubChem BioAssay (EPA / NIEHS):
Results filed as inconclusive are left out. The source made the active and inactive calls. Rule for the calls: active = hit-call score of the fitted dose curve at least 0.9, where 1 is the maximum; inconclusive = response in the unintended direction; inactive = score below 0.9.

How the values were obtained:
[1] = molecular target: Cellular tumor antigen p53 (Homo sapiens) (UniProt P04637); experiment: TOX21_p53_BLA_p2_ratio: Tox21 HCT-116 p53 Agonism Beta-lactamase Assay, Ratio, Phase 2 (AID 2283592)
Procedure, shortened: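 Gain-of-signal p53 agonism was scored from the beta-lactamase FRET ratio (460/530 nm, 405 nm excitation) in HCT116 cells treated 16 h at 37C, 5% CO2, with DMSO serving as negative control and baseline.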

[2] = TOX21_p53_BLA_p3_viability: Viability Assessment in the Tox21 HCT-116 p53 Agonism Beta-lactamase Assay, Phase 3 (AID 2283593);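 note: cells exposed to compound for 16 h before reading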
Procedure, shortened: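 HCT116 cells, 4000/well, dosed 5 h after plating by pin transfer (217-fold dilution from DMSO stock) and incubated 16 h at 37C, 5% CO2. Viability read as ATP luminescence with CellTiter-Glo after 30 min at room temperature.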

[3] = molecular target: Cellular tumor antigen p53 (Homo sapiens) (UniProt P04637); experiment: TOX21_p53_BLA_p3_ratio: Tox21 HCT-116 p53 Agonism Beta-lactamase Assay, Ratio, Phase 3 (AID 2283596)
Procedure, shortened: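 HCT116 p53-bla cells (4000/well) given compound in DMSO (217-fold dilution) after 5 h, incubated 16 h at 37C. CCF4-AM substrate 2 h at room temperature; 460/530 nm emission ratio, gain fitted against DMSO.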

[4] = TOX21_p53_BLA_p4_viability: Viability Assessment in the Tox21 HCT-116 p53 Agonism Beta-lactamase Assay, Phase 4 (AID 2283597);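 note: hits lower the luminescence signal meaning cytotoxicity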
Procedure, shortened: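 Following a 16 h exposure at 37C, the treated HCT116 wells were first read for the FRET ratio. They were then lysed with CellTiter-Glo, and ATP luminescence was recorded after 30 min at room temperature.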

[5] = molecular target: Cellular tumor antigen p53 (Homo sapiens) (UniProt P04637); experiment: TOX21_p53_BLA_p5_ratio: Tox21 HCT-116 p53 Agonism Beta-lactamase Assay, Ratio, Phase 5 (AID 2283599)
Procedure, shortened: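 HCT-116 p53-bla cells (4000/well) plated 5 h, dosed with compound (217-fold DMSO dilution) for 16 h at 37 C; CCF4-AM substrate 2 h at room temperature. Activity is the 460/530 nm emission ratio (405 nm excitation), fitted in gain-of-signal direction versus DMSO.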

[6] = TOX21_p53_BLA_p5_viability: Viability Assessment in the Tox21 HCT-116 p53 Agonism Beta-lactamase Assay, Phase 5 (AID 2283600)
Procedure, shortened: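 After the 460/530 nm beta-lactamase measurement, the wells received an ATP-detection luciferase reagent; signal was read 30 min later at RT. Compound treatment lasted 16 h on cells pre-incubated 5 h post-seeding.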

[7] = molecular target: Cellular tumor antigen p53 (Homo sapiens) (UniProt P04637); experiment: TOX21_p53_BLA_p4_ratio: Tox21 HCT-116 p53 Agonism Beta-lactamase Assay, Ratio, Phase 4 (AID 2283601)
Procedure, shortened: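 HCT-116 p53 beta-lactamase reporter cells (4000/well) preincubated 5 h, then compound (217-fold dilution of DMSO stock) for 16 h at 37C. CCF4-AM substrate added 2 h at room temperature; 460/530 nm emission ratio fitted upward versus DMSO.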

Measured: outcome

Sequence of Cellular tumor antigen p53 (Homo sapiens) (P04637 whole entry, looked up): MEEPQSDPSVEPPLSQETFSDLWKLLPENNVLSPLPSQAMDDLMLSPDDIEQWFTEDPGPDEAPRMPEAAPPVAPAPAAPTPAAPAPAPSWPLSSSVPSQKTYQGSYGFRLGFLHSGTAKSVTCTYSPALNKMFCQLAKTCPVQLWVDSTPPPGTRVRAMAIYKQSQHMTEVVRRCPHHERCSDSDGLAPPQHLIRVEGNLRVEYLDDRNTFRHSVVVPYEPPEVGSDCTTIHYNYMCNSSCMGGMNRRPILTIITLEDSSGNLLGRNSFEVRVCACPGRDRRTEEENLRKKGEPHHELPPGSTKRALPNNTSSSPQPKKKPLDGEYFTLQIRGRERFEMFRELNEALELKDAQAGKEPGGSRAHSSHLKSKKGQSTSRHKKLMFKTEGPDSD

C[C@]12CC[C@H](OS(=O)(=O)O)CC1=CC[C@@H]1[C@@H]2CC[C@]2(C)C(=O)CC[C@@H]12
inactive: all assays above

CCCC1CCCCN1 (stereo not drawn)
not listed: [6]
inactive: all other assays above
